Assay results taken from PubChem BioAssay.
Active and inactive are the calls of the source. Cut-off read from the data, not from the text of the source, unless noted: active = inhibition above about 80%; inactive = the rest.

Legend:
[1] = growth inhibition, single agent or in combination, cell-based, chromothripsis tumors, cisplatin or BGB combos (AID 1671449); conditions: LFS_MB_P medulloblastoma cells;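 note: cells exposed for 96 hours; 0% = vehicle DMSO and 100% = killing by high DMSO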
[2] = growth inhibition, single agent and combos, cell-based, chromothripsis tumors, cisplatin or BGB combos (AID 1671450); conditions: HDN33 neuroblastoma cells, stronger effect = higher value;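 note: cells exposed to compound for four days; 0% = vehicle DMSO and 100% = cell killing by high DMSO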
[3] = growth inhibition, single agents and combos, ICB984, cell-based, cisplatin or BGB combos, synergistic combos for chromothripsis tumors (AID 1671451; call rule not given here;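 note: cells exposed for 96 hours before readout; 0% = vehicle DMSO and 100% = killing by high DMSO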); conditions: ICB984 medulloblastoma cells, drug combinations, stronger effect = higher value
[4] = growth inhibition, single agents and combos, LFS_MB_1R, cell-based, cisplatin or BGB combos, synergistic combos for chromothripsis tumors (AID 1671452); conditions: LFS_MB_1R medulloblastoma cells, stronger effect = higher value;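 note: cells exposed for 96 hours before readout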
[5] = growth inhibition, single agents and combos, HTB85, cell-based, BGB or cisplatin IC20 combos, synergistic combos for chromothripsis tumors (AID 1671453); conditions: HTB85 osteosarcoma cells, drug combinations, stronger effect = higher value;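 note: cells exposed for 96 hours before readout; 0% = vehicle DMSO and 100% = high DMSO killing control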
[6] = growth inhibition, single agents and combos, CRL2098, cell-based, BGB or cisplatin IC20 combos, synergistic combos for chromothripsis tumors (AID 1671454); conditions: CRL2098 osteosarcoma cells, drug combinations, stronger effect = higher value;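 note: cells exposed for 96 h before readout; 0% = vehicle DMSO and 100% = killing by high DMSO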
[7] = growth inhibition, single agents and combos, HD-MB03, cell-based, BGB or cisplatin IC20 combos, synergistic combos for chromothripsis tumors (AID 1671455; in the data active = inhibition above about 83%;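 note: 0% = vehicle DMSO and 100% = high DMSO as cytotoxic control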); conditions: HD-MB03 medulloblastoma cells, stronger effect = higher value
[8] = growth inhibition, single agents and combos, UWB1.289, cell-based, BGB or cisplatin combos, synergistic combos for chromothripsis tumors (AID 1671456); conditions: UWB1.289 ovarian carcinoma cells, stronger effect = higher value;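 note: cells exposed to compound for four days; 0% = vehicle DMSO and 100% = killing by high DMSO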
[9] = growth inhibition, single agents and combos, LFS_MB_2R, cell-based, cisplatin combos, synergistic combos for chromothripsis tumors (AID 1671457); conditions: LFS_MB_2R medulloblastoma cells, stronger effect = higher value;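 note: cells exposed to compound for four days before readout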
[10] = growth inhibition, MDA-MB-436, cell-based, BGB or cisplatin combos, synergistic combos for chromothripsis tumors (AID 1671458; call rule not given here;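 note: cells exposed for 96 hours; 0% = vehicle DMSO and 100% = killing by high DMSO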); conditions: MDA-MB-436 breast carcinoma growth inhibition, drug combinations, stronger effect = higher value
[11] = UWB1.289_BRCA1 ovarian cancer growth, cell-based, BGB or cisplatin combinations (AID 1671459); conditions: UWB1.289 BRCA1 ovarian carcinoma, drug combinations, stronger effect = higher value
[12] = drug combination toxicity in non-malignant astrocytes – cell-based, BGB or cisplatin IC20 combos, cytotoxicity control for chromothriptic childhood tumor combination screen (AID 1671460); conditions: Human astrocytes, viability inhibition, drug combinations, at 0.5 µM, stronger effect = higher value;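 note: cells exposed to compounds for 96 hours before viability readout; 0% = vehicle and 100% = killing control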
[13] = BT084 cell growth, single and combined drugs, ICGC_MB145, cisplatin and BGB IC40 combos (AID 1671461); conditions: BT084 medulloblastoma cells, drug combinations, stronger effect = higher value;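 note: cells exposed to drugs for 96 hours; 0% = vehicle DMSO and 100% = high DMSO full killing control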
[14] = RCMB18 cell growth, single agent and combined, cisplatin and BGB IC40 combos (AID 1671462); conditions: RCMB18 medulloblastoma cells, stronger effect = higher value;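 note: cells exposed to compound for four days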
[15] = CRL1545 cell growth, single agent and combined, cisplatin and BGB IC20 combos (AID 1671464); conditions: CRL1545 osteosarcoma cells, stronger effect = higher value;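 note: cells exposed to compound for 96 hours before readout; 0% = vehicle DMSO and 100% = high DMSO killing control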
[16] = at 0.5 µM, stronger effect = higher value
[17] = measured here: combination with BGB IC20, at 0.005 µM
[18] = measured here: combination with BGB IC40, at 0.005 µM
[19] = measured here: combination with BGB IC40, at 0.05 µM
[20] = measured here: combination with cisplatin, at 0.5 µM, stronger effect = higher value
[21] = measured here: combination with cisplatin, at 5 µM, stronger effect = higher value
[22] = measured here: with BGB IC20 combination, at 0.5 µM
[23] = measured here: with cisplatin IC20 combination, at 0.5 µM
[24] = measured here: 5 uM single agent, at 5 µM
[25] = measured here: combination with cisplatin, at 0.5 µM
[26] = measured here: combination with cisplatin, at 5 µM
[27] = measured here: with BGB IC20, at 0.5 µM
[28] = measured here: with BGB IC20, at 5 µM
[29] = measured here: with cisplatin IC20, at 0.5 µM
[30] = measured here: with cisplatin IC20, at 5 µM
[31] = measured here: combination with BGB at IC20, at 0.5 µM
[32] = measured here: combination with cisplatin at IC20, at 0.5 µM
[33] = measured here: combo with BGB at IC20, at 0.5 µM
[34] = measured here: combo with cisplatin at IC20, at 0.5 µM
[35] = measured here: inhibition with BGB combination, at 0.05 µM
[36] = measured here: inhibition with cisplatin combination, at 0.05 µM
[37] = measured here: BGB combination, at 0.5 µM
[38] = measured here: BGB combination, at 5 µM
[39] = measured here: cisplatin combination, at 0.5 µM
[40] = measured here: cisplatin combination, at 5 µM
[41] = BGB combination, concentration series, at 5 µM
[42] = cisplatin combination, concentration series, at 5 µM
[43] = measured here: combo with BGB IC20
[44] = measured here: combo with cisplatin IC20
[45] = cisplatin combination, at 0.5 µM
[46] = measured here: BGB IC40 combination 0.05 uM, at 0.05 µM

For `C#CCC(CCCCCC)C(=O)O` (stereo not drawn), the inhibition [1, 16] was 5.69% (inactive), the inhibition [1, 17] was 3.1% and the inhibition [1, 18] was 30.2%. It also gave an inhibition [1, 19] of 36.1%, an inhibition [1, 20] of 3.27% and an inhibition [1, 21] of -9.45%. The inhibition ([2]; BGB combo, at 5 µM) was 13.8%, the inhibition ([2]; at 0.5 µM) was 8.32% (inactive) and the inhibition ([2]; cisplatin combo, at 5 µM) was -0.039%. For the same compound, the inhibition [2, 22] was 10.2%, the inhibition [2, 23] was -1.96% and the inhibition ([2]; single agent, at 5 µM) was -0.563%. It also gave an inhibition ([3]; BGB IC20 combo, at 0.005 µM) of -2.69%, an inhibition ([3]; BGB IC40 combo, at 0.005 µM) of -16% and an inhibition ([3]; BGB IC40 combo, at 0.05 µM) of -11.6%. For the same compound, the inhibition ([3]; at 0.5 µM) was -6.37% (inactive), the inhibition ([3]; cisplatin combo, at 0.05 µM) was -16% and the inhibition ([3]; cisplatin combo, at 0.5 µM) was -14.1%. For the same compound, the inhibition ([3]; cisplatin combo, at 5 µM) was -27.6%, the inhibition [3, 24] was -4.43% and the inhibition ([4]; at 0.5 µM) was 3.82% (inactive). For the same compound, the inhibition [4, 19] was -10%, the inhibition [4, 25] was -6.41% and the inhibition [4, 26] was 2.32%. For the same compound, the inhibition ([5]; at 0.5 µM) was 6.28% (inactive), the inhibition [5, 27] was 4.58% and the inhibition [5, 28] was -11%. The inhibition [5, 29] was -9.52%, the inhibition [5, 30] was -7.57% and the inhibition ([5]; single agent, at 5 µM) was 22.7%. For the same compound, the inhibition ([6]; at 0.5 µM) was 2.92% (inactive), the inhibition [6, 31] was 26.1% and the inhibition [6, 32] was 6.9%. For the same compound, the inhibition ([7]; at 0.5 µM) was 3.15% (inactive), the inhibition [7, 33] was 0.099% and the inhibition [7, 34] was 2.13%. For the same compound, the inhibition ([8]; at 0.5 µM) was 4.47% (inactive), the inhibition [8, 35] was 5.84% and the inhibition [8, 36] was 2.18%. The inhibition ([9]; at 0.5 µM) was -4.49% (inactive), the inhibition [9, 25] was 5.98% and the inhibition [9, 26] was 6.31%. For the same compound, the inhibition ([10]; at 0.5 µM) was -1.28% (inactive), the inhibition [10, 37] was -4.71% and the inhibition [10, 38] was -7.63%. The inhibition [10, 39] was -0.109%, the inhibition [10, 40] was -1.88% and the inhibition [11, 41] was -4.85%. For the same compound, the inhibition ([11]; at 0.5 µM) was 3.74% (inactive), the inhibition [11, 42] was 16.5% and the inhibition [12] was 6.72% (inactive). For the same compound, the inhibition [12, 43] was 20.5%, the inhibition [12, 44] was 9.45% and the inhibition ([13]; at 0.5 µM) was 8.59% (inactive). For the same compound, the inhibition [13, 45] was 9.78%, the inhibition ([13]; cisplatin combination, at 5 µM) was 1.82% and the inhibition [13, 46] was 2.2%. The inhibition ([13]; single agent, at 5 µM) was 14.4%, the inhibition ([14]; at 0.5 µM) was -5.37% (inactive) and the inhibition ([14]; cisplatin combo, at 5 µM) was 23.5%. The inhibition ([14]; measured here: BGB IC40 combination, at 0.05 µM) was 5.44%, the inhibition [14, 25] was 22% and the inhibition ([14]; single agent, at 5 µM) was -15.4%. The inhibition ([15]; at 0.5 µM) was -23% (inactive), the inhibition [15, 22] was -43.7% and the inhibition [15, 23] was -12.7%. It also gave an inhibition ([15]; single agent, at 0.05 µM) of 0.433% and an inhibition ([15]; single agent, at 5 µM) of 16.3%.
For `CC(=O)C1(O)Cc2c(O)c3c(c(O)c2C(OC2CC(N)C(O)C(C)O2)C1)C(=O)c1ccccc1C3=O` (stereo not drawn), the inhibition [1, 16] was -11.2% (inactive), the inhibition [1, 17] was -29.5% and the inhibition [1, 18] was -38.8%. For the same compound, the inhibition [1, 19] was -19.5%, the inhibition [1, 20] was -31.3% and the inhibition [1, 21] was 125%. For the same compound, the inhibition ([2]; BGB combo, at 5 µM) was 99.7%, the inhibition ([2]; at 0.5 µM) was 98.4% (active) and the inhibition ([2]; cisplatin combo, at 5 µM) was 99.9%. It also gave an inhibition [2, 22] of 97.4%, an inhibition [2, 23] of 98.5% and an inhibition ([2]; single agent, at 5 µM) of 99.9%. It also gave an inhibition ([3]; BGB IC20 combo, at 0.005 µM) of 97.5%, an inhibition ([3]; BGB IC40 combo, at 0.005 µM) of 95.4% and an inhibition ([3]; BGB IC40 combo, at 0.05 µM) of 100%. The inhibition ([3]; at 0.5 µM) was -42.9% (inactive), the inhibition ([3]; cisplatin combo, at 0.05 µM) was 100% and the inhibition ([3]; cisplatin combo, at 0.5 µM) was -43%. For the same compound, the inhibition ([3]; cisplatin combo, at 5 µM) was -1.78%, the inhibition [3, 24] was -14.9% and the inhibition ([4]; at 0.5 µM) was 102% (active). It also gave an inhibition [4, 19] of 73.8%, an inhibition [4, 25] of 103% and an inhibition [4, 26] of 106%. For the same compound, the inhibition ([5]; at 0.5 µM) was 99.6% (active), the inhibition [5, 27] was 99.4% and the inhibition [5, 28] was 99.7%. The inhibition [5, 29] was 99.8%, the inhibition [5, 30] was 99.8% and the inhibition ([5]; single agent, at 5 µM) was 99.9%. The inhibition ([6]; at 0.5 µM) was 98.6% (active), the inhibition [6, 31] was 98% and the inhibition [6, 32] was 98.6%. The inhibition ([7]; at 0.5 µM) was 94.5% (active), the inhibition [7, 33] was 89.5% and the inhibition [7, 34] was 99.8%. The inhibition ([8]; at 0.5 µM) was 83.1% (active), the inhibition [8, 35] was 40.5% and the inhibition [8, 36] was 51.2%. For the same compound, the inhibition ([9]; at 0.5 µM) was 75.6% (inactive), the inhibition [9, 25] was 88% and the inhibition [9, 26] was 102%. For the same compound, the inhibition ([10]; at 0.5 µM) was 76.4% (inactive), the inhibition [10, 37] was 65.8% and the inhibition [10, 38] was 72.7%. The inhibition [10, 39] was 82.9%, the inhibition [10, 40] was 92.7% and the inhibition [11, 41] was 101%. For the same compound, the inhibition ([11]; at 0.5 µM) was 89% (active), the inhibition [11, 42] was 97.8% and the inhibition [12] was 89.9% (active). For the same compound, the inhibition [12, 43] was 84%, the inhibition [12, 44] was 91.6% and the inhibition ([13]; at 0.5 µM) was 13.8% (inactive). The inhibition [13, 45] was -40.7%, the inhibition ([13]; cisplatin combination, at 5 µM) was 77.4% and the inhibition [13, 46] was -4.42%. The inhibition ([13]; single agent, at 5 µM) was 81.6%, the inhibition ([14]; at 0.5 µM) was 75.2% (inactive) and the inhibition ([14]; cisplatin combo, at 5 µM) was 89.9%.
